Assay results published in the supplement of paper PMC10849652.
About 8,800 targets were measured; listed, in parts, are those with a hit and a random draw of the rest. About 0.5% of all pairs of compound and target were hits.

Assays:
Test in all cases: log2 fold change, soluble protein after heating vs DMSO (PISA); higher = thermal stabilisation; K562 lysate, 10 uM; active = over 0.2 and 3.5 SD of the protein, either way, in both replicates (recomputed)
[1] = compound: C1=CC=C(C=C1)[C@H](COC2=CC3=C(C=C2)NC(=O)N3)NC(=O)C4=CC=CN(C4=O)CC5=CC(=C(C=C5)F)F
In short: (§1)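 The values are log-two fold changes in thermal stability compared with solvent controls and come from duplicates. They were obtained by TMTpro 16plex LC-MS/MS, with channel sums equalised, on the supernatant after 21,000xg for 90 min. That supernatant came from crude K562 extract at 1 mg/mL protein treated with 10 μM compound for 30 min, heated for 3 min across 48°C-58°C, pooled and brought to 0.5% NP-40 at 4°C.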

[2] = compound: CC1=C(SC2=C1C(=N[C@H](C3=NN=C(N32)C)CC(=O)N)C4=CC=C(C=C4)Cl)C
In short: as §1

[3] = compound: CC1=C2C(=CC=C1)N=C(N(C2=O)C3=CC=CC=C3C)CN4C=NC5=C(N=CN=C54)N
In short: as §1

[4] = compound: Cc1sc2c(c1C)C(c1ccc(Cl)cc1)=N[C@@H](CC(=O)OC(C)(C)C)c1nnc(C)n1-2
In short: as §1

[5] = compound: c1ccc([C@@H]2C[C@H]2NC2CCNCC2)cc1
In short: as §1

Measured: log2 fold change

MED17 (UniProt Q9NVC6)
Sequence of UniProt Q9NVC6 (Q9NVC6 whole entry, looked up): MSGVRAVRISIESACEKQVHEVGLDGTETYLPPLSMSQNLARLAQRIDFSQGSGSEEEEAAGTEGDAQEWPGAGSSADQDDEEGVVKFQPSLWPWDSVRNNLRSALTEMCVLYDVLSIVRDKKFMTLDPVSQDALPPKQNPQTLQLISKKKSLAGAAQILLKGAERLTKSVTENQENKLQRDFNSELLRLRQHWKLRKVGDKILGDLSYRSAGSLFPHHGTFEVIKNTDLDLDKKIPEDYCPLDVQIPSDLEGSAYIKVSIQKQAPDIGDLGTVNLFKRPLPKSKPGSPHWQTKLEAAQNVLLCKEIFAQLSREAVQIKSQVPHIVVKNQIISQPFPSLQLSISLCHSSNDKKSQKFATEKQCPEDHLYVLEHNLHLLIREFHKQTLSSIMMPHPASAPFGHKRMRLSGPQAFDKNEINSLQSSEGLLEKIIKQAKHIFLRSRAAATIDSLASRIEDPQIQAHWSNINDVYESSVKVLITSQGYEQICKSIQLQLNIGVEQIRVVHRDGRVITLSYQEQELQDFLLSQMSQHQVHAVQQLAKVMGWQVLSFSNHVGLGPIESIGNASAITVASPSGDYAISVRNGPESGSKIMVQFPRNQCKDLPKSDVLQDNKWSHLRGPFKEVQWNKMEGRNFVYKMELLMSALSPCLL
inactive: [1] 0.009 | [2] 0.021 | [3] 0.016 | [4] 0.021 | [5] 0.02

MED8 isoform 2 (UniProt Q96G25)
Sequence of UniProt Q96G25 (Q96G25 whole entry, looked up): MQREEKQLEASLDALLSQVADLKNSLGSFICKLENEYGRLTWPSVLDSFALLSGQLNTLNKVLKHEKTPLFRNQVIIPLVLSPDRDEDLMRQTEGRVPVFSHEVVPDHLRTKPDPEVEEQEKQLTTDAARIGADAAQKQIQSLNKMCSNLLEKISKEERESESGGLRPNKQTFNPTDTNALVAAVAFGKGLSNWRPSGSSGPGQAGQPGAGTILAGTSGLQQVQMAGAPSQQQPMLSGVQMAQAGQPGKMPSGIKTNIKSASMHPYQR
inactive: [1] -0.047 | [2] -0.033 | [3] -0.048 | [4] -0.039 | [5] 0.063

MAPK3 (UniProt P27361)
Sequence of UniProt P27361 (P27361 whole entry, looked up): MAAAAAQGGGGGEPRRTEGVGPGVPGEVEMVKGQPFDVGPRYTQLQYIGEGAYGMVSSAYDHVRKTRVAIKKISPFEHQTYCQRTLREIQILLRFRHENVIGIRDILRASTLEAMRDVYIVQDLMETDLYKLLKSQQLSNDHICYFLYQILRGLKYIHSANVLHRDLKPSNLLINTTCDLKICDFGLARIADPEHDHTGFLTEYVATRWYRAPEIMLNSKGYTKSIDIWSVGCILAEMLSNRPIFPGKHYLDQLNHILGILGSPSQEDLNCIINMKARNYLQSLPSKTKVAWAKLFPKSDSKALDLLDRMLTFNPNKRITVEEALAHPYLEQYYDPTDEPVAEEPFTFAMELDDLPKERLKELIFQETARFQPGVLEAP
inactive: [1] 0.008 | [2] 0.006 | [3] -0.05 | [4] 0.036 | [5] -0.048

MAP1S (UniProt Q66K74)
Sequence of UniProt Q66K74 (Q66K74 whole entry, looked up): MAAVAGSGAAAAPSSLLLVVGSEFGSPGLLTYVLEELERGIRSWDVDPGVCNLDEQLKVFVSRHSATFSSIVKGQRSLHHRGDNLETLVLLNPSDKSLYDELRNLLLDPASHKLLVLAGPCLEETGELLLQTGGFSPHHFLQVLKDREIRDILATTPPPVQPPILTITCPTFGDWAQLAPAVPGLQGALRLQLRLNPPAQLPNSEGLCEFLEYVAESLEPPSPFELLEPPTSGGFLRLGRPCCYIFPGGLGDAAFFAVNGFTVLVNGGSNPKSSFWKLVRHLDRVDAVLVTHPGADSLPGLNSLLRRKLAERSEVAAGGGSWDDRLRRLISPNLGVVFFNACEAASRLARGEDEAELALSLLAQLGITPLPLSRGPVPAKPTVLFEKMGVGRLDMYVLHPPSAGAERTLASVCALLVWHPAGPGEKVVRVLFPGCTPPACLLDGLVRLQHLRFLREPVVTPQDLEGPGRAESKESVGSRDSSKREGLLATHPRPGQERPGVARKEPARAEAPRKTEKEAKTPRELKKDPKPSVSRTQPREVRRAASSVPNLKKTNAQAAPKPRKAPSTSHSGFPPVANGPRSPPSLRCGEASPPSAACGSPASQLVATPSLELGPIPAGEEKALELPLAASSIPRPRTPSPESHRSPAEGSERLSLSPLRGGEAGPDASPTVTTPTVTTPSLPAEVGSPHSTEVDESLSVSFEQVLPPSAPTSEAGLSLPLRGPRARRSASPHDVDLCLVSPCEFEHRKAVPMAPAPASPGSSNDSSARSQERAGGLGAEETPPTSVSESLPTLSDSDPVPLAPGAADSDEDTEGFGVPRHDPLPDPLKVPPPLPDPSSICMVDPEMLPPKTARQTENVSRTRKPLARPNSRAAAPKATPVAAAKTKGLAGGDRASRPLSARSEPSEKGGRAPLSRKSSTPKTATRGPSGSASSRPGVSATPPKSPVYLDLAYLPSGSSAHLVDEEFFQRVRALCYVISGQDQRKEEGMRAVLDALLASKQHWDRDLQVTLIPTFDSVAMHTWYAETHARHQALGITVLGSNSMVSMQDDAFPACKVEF
inactive: [1] 0.029 | [2] 0.011 | [3] 0.021 | [4] 0.019 | [5] 0.018

KLHL36 (UniProt Q8N4N3)
inactive: [1] -0.072 | [2] -0.086 | [3] -0.018 | [4] -0.011 | [5] 0.074

MED16 (UniProt Q9Y2X0)
Sequence of UniProt Q9Y2X0 (Q9Y2X0 whole entry, looked up): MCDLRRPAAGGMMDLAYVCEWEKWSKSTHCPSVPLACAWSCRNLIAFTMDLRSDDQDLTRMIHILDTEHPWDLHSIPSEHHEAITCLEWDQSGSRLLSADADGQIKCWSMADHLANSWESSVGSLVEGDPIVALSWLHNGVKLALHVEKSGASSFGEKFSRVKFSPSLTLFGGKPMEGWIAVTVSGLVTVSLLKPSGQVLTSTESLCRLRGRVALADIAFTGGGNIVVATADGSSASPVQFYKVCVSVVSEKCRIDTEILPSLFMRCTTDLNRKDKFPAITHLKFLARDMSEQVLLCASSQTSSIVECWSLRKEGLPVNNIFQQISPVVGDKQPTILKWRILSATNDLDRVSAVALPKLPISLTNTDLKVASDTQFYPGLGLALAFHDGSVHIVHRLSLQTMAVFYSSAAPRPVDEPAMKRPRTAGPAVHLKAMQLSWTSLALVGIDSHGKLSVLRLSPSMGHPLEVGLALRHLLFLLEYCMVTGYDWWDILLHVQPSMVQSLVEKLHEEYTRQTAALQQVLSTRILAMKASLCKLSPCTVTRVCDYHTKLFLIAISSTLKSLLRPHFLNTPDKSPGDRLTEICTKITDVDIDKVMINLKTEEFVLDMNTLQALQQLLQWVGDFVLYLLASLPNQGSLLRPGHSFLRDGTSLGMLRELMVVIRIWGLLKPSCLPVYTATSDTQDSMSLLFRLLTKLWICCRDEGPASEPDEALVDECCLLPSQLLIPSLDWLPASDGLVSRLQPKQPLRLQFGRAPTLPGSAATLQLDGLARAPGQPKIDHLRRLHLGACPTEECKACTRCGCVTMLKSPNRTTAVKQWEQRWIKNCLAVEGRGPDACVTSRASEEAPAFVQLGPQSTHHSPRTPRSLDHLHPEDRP
inactive: [1] 0.019 | [2] 0.022 | [3] 0.029 | [4] 0.001 | [5] 0.087

KLC2 (UniProt Q9H0B6)
Sequence of UniProt Q9H0B6 (Q9H0B6 whole entry, looked up): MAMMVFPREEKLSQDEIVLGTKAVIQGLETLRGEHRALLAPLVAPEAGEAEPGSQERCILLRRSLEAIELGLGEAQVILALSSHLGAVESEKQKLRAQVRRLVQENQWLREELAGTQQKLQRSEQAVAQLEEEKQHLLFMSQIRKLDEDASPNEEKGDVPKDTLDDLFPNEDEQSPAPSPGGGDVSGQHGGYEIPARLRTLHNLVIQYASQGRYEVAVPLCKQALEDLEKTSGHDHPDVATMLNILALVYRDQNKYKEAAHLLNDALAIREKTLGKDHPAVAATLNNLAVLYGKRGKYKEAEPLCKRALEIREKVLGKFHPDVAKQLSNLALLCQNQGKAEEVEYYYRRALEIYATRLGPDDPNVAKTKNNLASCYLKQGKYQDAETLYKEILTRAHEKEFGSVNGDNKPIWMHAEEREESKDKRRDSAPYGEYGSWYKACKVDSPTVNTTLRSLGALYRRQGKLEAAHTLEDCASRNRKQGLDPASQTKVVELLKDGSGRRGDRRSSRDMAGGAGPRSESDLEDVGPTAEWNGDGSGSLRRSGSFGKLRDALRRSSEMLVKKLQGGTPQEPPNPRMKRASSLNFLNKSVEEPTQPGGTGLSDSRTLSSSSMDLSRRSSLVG
inactive: [1] -0.032 | [2] 0.016 | [3] 0.029 | [4] 0.003 | [5] 0.122

LIG3 (UniProt P49916)
Sequence of UniProt P49916 (P49916 whole entry, looked up): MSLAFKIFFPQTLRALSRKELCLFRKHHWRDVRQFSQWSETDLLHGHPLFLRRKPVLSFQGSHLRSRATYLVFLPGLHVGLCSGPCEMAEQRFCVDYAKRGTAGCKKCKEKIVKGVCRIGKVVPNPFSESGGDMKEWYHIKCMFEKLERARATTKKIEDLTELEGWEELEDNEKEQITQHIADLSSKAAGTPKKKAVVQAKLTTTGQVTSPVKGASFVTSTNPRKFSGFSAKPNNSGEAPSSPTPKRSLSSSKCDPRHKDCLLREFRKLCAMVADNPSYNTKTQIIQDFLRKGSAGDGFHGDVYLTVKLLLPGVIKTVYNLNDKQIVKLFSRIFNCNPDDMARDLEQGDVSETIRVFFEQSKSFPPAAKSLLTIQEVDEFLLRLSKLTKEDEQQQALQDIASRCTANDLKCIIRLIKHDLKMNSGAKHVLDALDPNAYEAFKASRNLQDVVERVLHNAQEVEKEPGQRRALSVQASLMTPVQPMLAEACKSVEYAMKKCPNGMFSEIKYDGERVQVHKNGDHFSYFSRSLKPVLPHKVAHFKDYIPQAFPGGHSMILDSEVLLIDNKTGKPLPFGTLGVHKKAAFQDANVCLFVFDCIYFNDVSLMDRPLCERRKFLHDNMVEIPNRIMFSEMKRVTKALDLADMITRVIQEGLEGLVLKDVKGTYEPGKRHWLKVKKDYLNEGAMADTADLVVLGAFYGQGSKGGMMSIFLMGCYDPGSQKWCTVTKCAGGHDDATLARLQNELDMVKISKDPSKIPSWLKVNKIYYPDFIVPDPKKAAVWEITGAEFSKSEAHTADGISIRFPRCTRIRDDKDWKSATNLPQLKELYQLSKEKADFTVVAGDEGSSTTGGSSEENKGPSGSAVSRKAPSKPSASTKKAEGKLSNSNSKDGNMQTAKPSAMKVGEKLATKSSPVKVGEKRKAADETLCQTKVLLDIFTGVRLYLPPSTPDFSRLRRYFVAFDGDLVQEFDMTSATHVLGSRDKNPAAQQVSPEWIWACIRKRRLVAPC
inactive: [1] -0.003 | [2] -0.018 | [3] -0.014 | [4] -0.035 | [5] 0.021

MAP4 (UniProt E7EVA0)
inactive: [1] -0.024 | [2] -0.002 | [3] 0.037 | [4] -0.018 | [5] -0.041
